The structures appear in SMILES notation. The source made the active and inactive calls. Unless noted, no rule for the calls is given here.

For assay [1], the system named is Wnt5a (protein binding on small-molecule microarray). The experiment in a line: small molecules binding Wnt5a protein – biophysical, small-molecule microarray, 635/667 nm fluorescence, primary screen (AID 1142).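 Also: fluorescence read at 667 nm with signal to noise per printed feature.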 To be noted: 635 nm fluorescence, higher = more signal.
The nature of assay [2]: ATP-based viability of Huh7 replicon cells – cell-based, CellTiter-Glo luminescence, basal, 48 h, cytotoxicity control for HCV replication inhibitor project, primary screen (AID 1143).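 Also: Huh7 hepatoma cells carrying a hepatitis C replication reporter with no stimulus; test concentration not given here.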 To be noted: higher = more signal, called active from +8 up or from −8 down. (In general: In antiviral work, replicon cells carry a viral genome segment that copies itself.)
Assay [3] is described as follows: Pseudomonas biofilm growth suppression – PAO1 strain, BacTiter-Glo luminescence, LB-PBS, primary screen (AID 1144). To be noted: P. aeruginosa PAO1 biofilm, 12 h, higher = more signal.
Assay [4] is described as follows: basal CRE-LacZ reporter activity in PC12 – cell-based, unstimulated, primary screen (AID 1145). To be noted: no forskolin, luminescence, 4.5 h, higher = more signal, called active from +8 up or from −8 down.
Assay [5] in a line: forskolin-driven CRE-LacZ activity in PC12 – cell-based, CRE-LacZ reporter, forskolin-stimulated, primary screen (AID 1146).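 Also: PC12 cells with 6xCRE LacZ reporter stimulated by forskolin 10 µM; beta-galactosidase reporter signal reflecting CREB driven transcription.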 To be noted: luminescence, 4.5 h, higher = more signal, called active from +8 up or from −8 down.
For assay [6], the target named is Streptavidin (Streptomyces avidinii) (UniProt P22629). The experiment in a line: compounds binding control protein streptavidin – biophysical, small-molecule microarray, 635/667 nm fluorescence, artefact control for SMM compound annotation, primary screen (AID 1147).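 Also: signal reflects streptavidin binding to arrayed compounds as a control protein.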 To be noted: higher = more signal.
Assay [7] can be described thus: probe aInhba binding on compound microarray – biochemical, small-molecule microarray, 635/667 nm fluorescence, primary screen (AID 1148).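 Also: score merges 667nm spot fluorescence with signal-to-noise for antibody binding to printed compounds.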 To be noted: higher = more signal.
Assay [8] concerns the target Torsin-1A (Homo sapiens) (UniProt O14656). Put plainly: TOR1A wild-type binding on microarray – cell lysate, small-molecule microarray, lysate, 635/667 nm, primary screen (AID 1149). Particulars: COS7 hTOR1A-WT lysate, 635 nm fluorescence, higher = more signal.
Assay [9] shares this target. The experiment in a line: torsin A mutant lysate binding on microarrays – cell lysate, small-molecule microarray, COS7 lysate, 635/667 nm fluorescence, primary screen (AID 1150).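 Also: score pools 667 nm emission and signal to noise measuring lysate protein binding.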 Particulars: COS7 hTOR1A mutant lysate, 635 nm fluorescence, higher = more signal.
Assay [10] has as its system Sonic hedgehog protein (Shh). Put plainly: Sonic hedgehog microarray binding compounds – biochemical, small-molecule microarray, 635/667 nm fluorescence, primary screen (AID 1151).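 Also: Shh protein binding to compounds spotted on small-molecule microarray slides; score combines spot fluorescence intensity with signal-to-noise across triplicate slides.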 To be noted: 635 nm fluorescence, higher = more signal.
Assay [11] can be described thus: optical density shifts of acrAB sulA E. coli – strain DRC41, OD650, 48 h, E. coli filamentation inducer project, primary screen (AID 1152).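 Also: E. coli MC1000 strain DRC41 lacking acrAB efflux pump and sulA.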 To be noted: higher = more signal, called active from +8 up or from −8 down.
Assay [12] in a line: probe aLefty1 binding on compound microarray – biochemical, small-molecule microarray, 635/667 nm fluorescence, primary screen (AID 1153).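 Also: score merges spot fluorescence with signal-to-noise ratio from the scanned slide images.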 To be noted: higher = more signal.
A short description of assay [13]: plasmodial surface anion channel blockers, osmotic lysis – cell-based, P. falciparum Indochina, OD700, 1 h, primary screen (AID 1154). To be noted: P. falciparum Indochina infected RBC osmotic lysis, higher = more signal, called active from +8 up or from −8 down.
A short description of assay [14]: plasmodial surface anion channel blockers, osmotic lysis – cell-based, P. falciparum Indochina, OD700, 2 h, primary screen (AID 1155).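 Also: lysis reports solute entry through the parasite surface anion channel PSAC.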 To be noted: P. falciparum Indochina infected erythrocytes, higher = more signal, called active from +8 up or from −8 down.
Assay [15] is described as follows: changes in parasitized red cell lysis, either direction – P. falciparum Indochina, OD700, 3 h, PSAC antagonist project, primary screen (AID 1156). Particulars: P. falciparum-infected erythrocytes, osmotic lysis, higher = more signal, called active from +8 up or from −8 down.
Assay [16] in a line: plasmodial surface anion channel blockers, osmotic lysis – cell-based, P. falciparum Indochina, OD700, 18 h, primary screen (AID 1157). To be noted: P. falciparum Indochina infected erythrocytes, osmotic lysis OD700, 18 h; higher = more signal, called active from +8 up or from −8 down.
The nature of assay [17]: S6 kinase pathway phospho-S6 level changes – cell-based, A549, cytoblot, luminescence, serum-stimulated, primary screen (AID 1158).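 Also: serum-stimulated A549 lung adenocarcinoma cells; signal is phosphorylated S6 detected by cytoblot immunostaining with HRP secondary.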 To be noted: 5 h, higher = more signal.
Assay [18] has as its target NADPH oxidase 2 (Homo sapiens) (UniProt P04839). The experiment in a line: compounds shifting NOX2 Amplex Red fluorescence – cell-based, HEK293-NOX2, PMA-stimulated, NOX inhibitor project, primary screen (AID 1159). Also: test concentration not given here. Particulars: 45 min, higher = more signal, called active from +8 up or from −8 down.
For assay [19], the target named is NADPH oxidase 4 (Homo sapiens) (UniProt Q9NPH5). Put plainly: compounds shifting NOX4 Amplex Red fluorescence – cell-based, HEK293-NOX4, tetracycline-induced, NOX inhibitor project, primary screen (AID 1160). Particulars: HEK293-NOX4, Amplex Red H2O2 fluorescence, 45 min; higher = more signal, called active from +8 up or from −8 down.
Assay [20] deals with NADPH oxidase 5 (Homo sapiens) (UniProt Q96PH1). Put plainly: compounds shifting NOX5 Amplex Red fluorescence – cell-based, HEK293-NOX5, NOX inhibitor project, primary screen (AID 1161). To be noted: HEK293-NOX5, ionomycin, 45 min, higher = more signal.
Sequence of NADPH oxidase 5 (Homo sapiens) (Q96PH1 whole entry, looked up): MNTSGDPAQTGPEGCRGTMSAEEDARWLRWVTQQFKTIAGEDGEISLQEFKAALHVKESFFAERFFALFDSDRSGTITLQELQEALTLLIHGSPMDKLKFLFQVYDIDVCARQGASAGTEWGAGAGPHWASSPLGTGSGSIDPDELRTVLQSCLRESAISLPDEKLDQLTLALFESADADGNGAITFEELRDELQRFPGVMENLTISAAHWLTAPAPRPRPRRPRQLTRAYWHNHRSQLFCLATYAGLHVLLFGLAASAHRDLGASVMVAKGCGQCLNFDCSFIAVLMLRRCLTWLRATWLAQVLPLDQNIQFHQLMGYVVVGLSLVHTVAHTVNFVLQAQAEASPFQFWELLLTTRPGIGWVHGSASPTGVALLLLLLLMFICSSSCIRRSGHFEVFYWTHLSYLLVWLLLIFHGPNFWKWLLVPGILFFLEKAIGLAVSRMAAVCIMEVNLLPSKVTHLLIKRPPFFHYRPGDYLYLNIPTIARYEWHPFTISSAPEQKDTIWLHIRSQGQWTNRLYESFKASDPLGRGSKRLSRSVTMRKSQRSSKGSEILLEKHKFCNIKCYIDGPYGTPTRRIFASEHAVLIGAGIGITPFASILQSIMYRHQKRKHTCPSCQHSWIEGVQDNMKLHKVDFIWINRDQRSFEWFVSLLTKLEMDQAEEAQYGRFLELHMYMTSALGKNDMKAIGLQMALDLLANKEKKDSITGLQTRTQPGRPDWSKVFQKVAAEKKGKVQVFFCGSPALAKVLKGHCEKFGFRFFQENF

Sequence of NADPH oxidase 4 (Homo sapiens) (Q9NPH5 whole entry, looked up): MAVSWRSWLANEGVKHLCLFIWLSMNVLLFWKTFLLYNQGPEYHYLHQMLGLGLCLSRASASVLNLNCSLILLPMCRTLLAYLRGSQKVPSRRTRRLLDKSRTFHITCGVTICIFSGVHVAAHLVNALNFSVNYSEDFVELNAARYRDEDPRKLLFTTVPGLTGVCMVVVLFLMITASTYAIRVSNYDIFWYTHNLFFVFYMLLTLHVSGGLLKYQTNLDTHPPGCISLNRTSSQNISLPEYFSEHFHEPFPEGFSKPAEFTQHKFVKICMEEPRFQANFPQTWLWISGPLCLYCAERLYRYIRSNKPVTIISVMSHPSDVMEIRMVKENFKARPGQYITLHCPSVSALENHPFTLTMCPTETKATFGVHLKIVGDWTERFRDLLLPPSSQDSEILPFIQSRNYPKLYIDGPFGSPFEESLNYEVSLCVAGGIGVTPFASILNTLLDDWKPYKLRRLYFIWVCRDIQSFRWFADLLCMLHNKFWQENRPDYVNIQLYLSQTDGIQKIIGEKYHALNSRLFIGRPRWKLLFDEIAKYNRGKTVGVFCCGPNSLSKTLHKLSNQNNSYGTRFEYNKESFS
Sequence of NADPH oxidase 2 (Homo sapiens) (P04839 whole entry, looked up): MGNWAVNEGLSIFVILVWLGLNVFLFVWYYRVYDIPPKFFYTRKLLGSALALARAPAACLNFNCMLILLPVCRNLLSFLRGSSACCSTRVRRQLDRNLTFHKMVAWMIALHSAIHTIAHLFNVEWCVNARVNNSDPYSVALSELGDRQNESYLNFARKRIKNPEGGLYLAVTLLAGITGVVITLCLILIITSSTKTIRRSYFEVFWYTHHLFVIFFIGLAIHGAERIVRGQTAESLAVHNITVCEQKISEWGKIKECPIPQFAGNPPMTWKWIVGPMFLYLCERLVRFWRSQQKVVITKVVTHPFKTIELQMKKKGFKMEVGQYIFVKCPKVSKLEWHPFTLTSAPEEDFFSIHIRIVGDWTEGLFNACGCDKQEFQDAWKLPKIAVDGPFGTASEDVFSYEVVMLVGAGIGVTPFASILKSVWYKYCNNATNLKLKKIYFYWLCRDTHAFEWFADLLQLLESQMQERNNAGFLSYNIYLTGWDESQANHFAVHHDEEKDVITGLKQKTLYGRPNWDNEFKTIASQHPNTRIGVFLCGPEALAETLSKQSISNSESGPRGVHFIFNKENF
Sequence of Torsin-1A (Homo sapiens) (O14656 whole entry, looked up): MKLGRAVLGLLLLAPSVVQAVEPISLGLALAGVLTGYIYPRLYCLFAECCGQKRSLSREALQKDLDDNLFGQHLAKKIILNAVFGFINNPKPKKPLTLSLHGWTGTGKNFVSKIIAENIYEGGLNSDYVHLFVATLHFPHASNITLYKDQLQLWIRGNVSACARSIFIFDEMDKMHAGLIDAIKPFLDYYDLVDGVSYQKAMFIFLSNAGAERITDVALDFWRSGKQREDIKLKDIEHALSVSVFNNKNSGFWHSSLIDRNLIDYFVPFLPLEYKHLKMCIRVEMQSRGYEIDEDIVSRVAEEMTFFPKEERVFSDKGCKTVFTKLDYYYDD
Sequence of Streptavidin (Streptomyces avidinii) (P22629 whole entry, looked up): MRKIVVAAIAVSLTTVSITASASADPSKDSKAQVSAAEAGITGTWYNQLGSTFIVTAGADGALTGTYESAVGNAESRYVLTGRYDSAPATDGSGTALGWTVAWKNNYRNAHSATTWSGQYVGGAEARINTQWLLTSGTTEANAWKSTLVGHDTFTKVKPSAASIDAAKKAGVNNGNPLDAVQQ

`CC[C@@H](O[Si](C#C[Si](C(C)C)(C(C)C)C(C)C)(C(C)C)C(C)C)c1cn([C@H](C)c2ccccc2)nn1`: the composite z-score was -0.026 in assay [1]; 0.693 in assay [6]; -0.0044 in [7]; 0.398 in [8]; 0.458 in [9]; 0.634 in [10]. In addition, the composite z-score in assay [12] was -0.0601. For the same compound, the z-score is 0.428 (inactive) in assay [2]; -0.0357 (inactive) in assay [3]; -0.374 (inactive) in assay [4]; 0.266 (inactive) in [5]; 0.854 (inactive) in assay [11]; 0.4 (inactive) in [13]. Moreover, the z-score in assay [14] was 0.209 (inactive); in assay [15], -0.969 (inactive); in [16], 0.582 (inactive); in assay [17], -0.711; in [18], -0.0103 (inactive); in [19], -0.507 (inactive). Further, the z-score in assay [20] was determined as 0.0572.
For `COCCOC(=O)N1C(=O)[C@@]2(c3cc(C#CC4=CCCCC4)ccc31)[C@H](C(=O)N1CCCCCCC1)[C@H]1C(=O)O[C@H](c3ccccc3)[C@H](c3ccccc3)N1[C@@H]2c1ccccc1OCCO`, the composite z-score in assay [1] is 0.393; in assay [6], 1.04; in [7] it was 0.806; in assay [8] it was 0.801; in assay [9], 0.824; in assay [10], 1.62. Further, in [12], the composite z-score stood at 1.11. In addition, the z-score was -5.21 (inactive) in assay [2]; -1.33 (inactive) in assay [3]; -1.7 (inactive) in [4]; -1.11 (inactive) in [5]; 0.857 (inactive) in assay [11]; 0.951 (inactive) in assay [13]. Also, the z-score is 1.01 (inactive) in assay [14]; -0.249 (inactive) in assay [15]; 0.413 (inactive) in assay [16]; 0.526 in assay [17]; -0.129 (inactive) in [18]; 0.322 (inactive) in [19]. In addition, in assay [20], the z-score stood at 0.0795.
In the case of `O=C1C2C=CC(C(O)C(c3ccccc3)c3ccccc3)N(Nc3ccccc3F)C2C(=O)N1c1ccccc1` (stereo not given), the composite z-score in assay [1] was 0.739; in [6], 1.58; in [7] it was 0.0183; in assay [8] it was 1.02; in assay [9] it was 0.895; in assay [10], 0.868. For the same compound, the composite z-score in assay [12] came to 0.235. Moreover, the z-score is -1.16 (inactive) in assay [2]; 0.712 (inactive) in assay [3]; 2.73 (inactive) in assay [4]; 0.993 (inactive) in assay [5]; -1.6 (inactive) in [11]; 2.23 (inactive) in assay [13]. Further, the z-score in assay [14] was 1.25 (inactive); in assay [15], 0.663 (inactive); in [16], 0.852 (inactive); in assay [17] it was -0.799; in assay [18] it was -1.34 (inactive); in assay [19], -2.28 (inactive). Moreover, in assay [20], the z-score was -1.87.
On to `CCOC(=O)C[C@H]1[C@H](OC(=O)Cc2ccc3c(c2)OCO3)[C@@H](NC(=O)CC(C)C)c2cc(OCCCO)ccc2N1C(=O)c1ccc2ccccc2n1`, for which the composite z-score in assay [1] is 0.25; in assay [6] it was 0.23; in [7], -0.0331; in [8] it was 0.384; in assay [9], -0.147; in assay [10] it was 0.458. For the same compound, the composite z-score in [12] was 0.0004. For the same compound, the z-score is -3.23 (inactive) in [2]; 0.0536 (inactive) in assay [3]; 7.92 (inactive) in assay [4]; 0.812 (inactive) in assay [5]; 0.685 (inactive) in assay [11]; 2.75 (inactive) in assay [13]. The z-score in [14] was -1.19 (inactive); in assay [15] it was -0.161 (inactive); in [16] it was -2.54 (inactive); in assay [17] it was 0.806; in [18], 0.0707 (inactive); in assay [19] it was -0.356 (inactive). In addition, the z-score in assay [20] is -1.54.
For `COC(=O)[C@@]1(Cc2ccc(F)cc2)[C@@H]2C(=CC(=O)[C@H]2CC(=O)C(=O)N2CCCC2)CN1C(=O)c1ccccc1`, the composite z-score in [1] was found to be 1.74; in [6], 0.696; in assay [7] it was 0.731; in assay [8], 0.448; in [9] it was 1.01; in assay [10] it was 1.82. In [12], this compound displayed a composite z-score of 1.45. Also, the z-score in assay [2] was -4.86 (inactive); in [3], 0.137 (inactive); in assay [4], -0.189 (inactive); in [5] it was 1.86 (inactive); in assay [11], -1.18 (inactive); in assay [13], 3.94 (inactive). In addition, the z-score is -0.607 (inactive) in [14]; -2.12 (inactive) in assay [15]; -1.03 (inactive) in assay [16]; 1.84 in assay [17]; -3.72 (inactive) in assay [18]; -5.14 (inactive) in assay [19]. Besides, in assay [20], the z-score is -4.38.
As for `CC1(C)OB(/C=C\CC(OC(=O)c2ccncc2)c2ccccc2)OC1(C)C` (stereo not given), the composite z-score in assay [1] is 0.496; in assay [6], -0.452; in [7], -0.383; in [8], 0.432; in [9], -0.232; in assay [10] it was -0.476. In assay [12], this compound came in with a composite z-score of 1.24. For the same compound, the z-score was -0.635 (inactive) in assay [2]; 0.135 (inactive) in [3]; 3.3 (inactive) in assay [4]; 0.174 (inactive) in [5]; -0.318 (inactive) in [11]; 0.777 (inactive) in assay [13]. Further, the z-score is -0.854 (inactive) in [14]; -0.66 (inactive) in assay [15]; -0.678 (inactive) in assay [16]; -0.119 in assay [17]; -2.45 (inactive) in assay [18]; 0.637 (inactive) in assay [19]. Also, the z-score in [20] was -5.03.
On to `O=C(NC1CC1)[C@@H]1c2ccccc2C(=O)N(C2CCCCC2)[C@H]1c1ccc(CO)cc1`, for which the composite z-score in assay [1] was 0.0033; in assay [6], -0.104; in [7] it was -0.221; in assay [8] it was -0.164; in [9], 0.324; in assay [10], -0.118. The compound also displayed a composite z-score in [12] of -0.28. The z-score in assay [2] is -1.49 (inactive); in assay [3], 0.446 (inactive); in assay [4], -0.0259 (inactive); in [5], -0.592 (inactive); in [11], 0.1 (inactive); in assay [13] it was 1.4 (inactive). Also, the z-score in [14] was 0.295 (inactive); in assay [15], 0.973 (inactive); in assay [16], 0.0604 (inactive); in [17], -0.0513; in assay [18], 0.382 (inactive); in [19], 0.589 (inactive). Further, in assay [20], the z-score stood at 0.536.
`CCc1cccc(NC(=O)O[C@H]2[C@H](OC(=O)Nc3ccccc3-c3ccccc3)[C@H](OC(=O)Nc3ccccc3-c3ccccc3)[C@@H](OC)O[C@@H]2CO)c1`: the composite z-score in assay [1] was found to be 0.947; in assay [6], 0.284; in [7] it was 0.0345; in assay [8], 0.762; in [9] it was 0.875; in [10] it was 2.18. In addition, the composite z-score in assay [12] came out at 0.0442. In addition, the z-score in assay [2] was -5.67 (inactive); in assay [3], -1.82 (inactive); in assay [4], -0.506 (inactive); in assay [5], -0.238 (inactive); in [11], -1.98 (inactive); in assay [13], 3.88 (inactive). Also, the z-score in assay [14] is 1.84 (inactive); in assay [15], 0.17 (inactive); in assay [16] it was 1.77 (inactive); in assay [17] it was 0.371; in assay [18] it was -3.06 (inactive); in [19] it was -0.477 (inactive). In assay [20], the z-score is -1.01.

Values taken from PubChem BioAssay.
